Laboratory results: PubChem BioAssay (Tox21)
Values joined by “and” are separate entries in the source; they are usually repeats but may differ in a detail not shown here. Equal values may be shown once. Results filed as inconclusive are left out. The source holds several records for some structures; these can differ, active in one and inactive in another. Active and inactive are the calls of the source. Unless noted, calls follow the shape of the dose curve; as a rule, active = well fitted curve in the direction sought with a large enough effect in the repeat runs; inconclusive = weak or mixed curves; inactive = no such curve, though single readings can be large; an effect the other way counts as inactive or inconclusive.

How the values were obtained:
[1] = molecular target: Thyrotropin-releasing hormone receptor (Homo sapiens) (UniProt P34981); assay: qHTS assay to identify small molecule agonists of the thyrotropin-releasing hormone receptor (TRHR) signaling pathway (AID 1346891; calls by dose curve; also: series mostly up to about 58 µM)
Thyrotropin-releasing hormone receptor (Homo sapiens), sequence (P34981 whole entry, looked up): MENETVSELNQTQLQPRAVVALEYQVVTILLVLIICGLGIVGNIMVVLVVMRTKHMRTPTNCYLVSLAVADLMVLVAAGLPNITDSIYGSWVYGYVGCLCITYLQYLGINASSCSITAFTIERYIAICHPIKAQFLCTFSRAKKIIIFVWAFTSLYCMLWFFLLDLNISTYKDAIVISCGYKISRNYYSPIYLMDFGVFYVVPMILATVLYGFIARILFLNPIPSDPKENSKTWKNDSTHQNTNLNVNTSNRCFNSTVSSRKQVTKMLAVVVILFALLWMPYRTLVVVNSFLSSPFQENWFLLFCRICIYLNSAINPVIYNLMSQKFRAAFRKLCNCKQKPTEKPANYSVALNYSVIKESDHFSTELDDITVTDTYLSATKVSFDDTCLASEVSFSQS
Summary of the method: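 Readout was intracellular calcium fluorescence in TRHR-Hek293 cells. Cells were incubated 18 h, dye-loaded 2 h at 37 °C, and treated with compound in agonist mode.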

[2] = Human pregnane X receptor (PXR) small molecule agonists, qHTS cell viability counter screen (AID 1346977); also: nearly all actives have a fitted effect of over 50% in size
Summary of the method: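 In each well, the PXR reporter HepG2 line was checked for viability: CellTiter-Fluor reagent added 23hr post-dosing, fluorescence read after 1hr incubation at 37C.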

[3] = Caspase-3/7 induction in HepG2 cells by small molecules, qHTS assay (AID 1346978); also: nearly all actives have a fitted effect of over 15% in size
Summary of the method: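 Wild-type HepG2 cells, 2,000/well, settled 5 hr at 37 C and 5% CO2, then compound-treated for 17 hr; caspase-3/7 activity read by luminescent Caspase-Glo 3/7 after 30 min at room temperature.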

[4] = Caspase-3/7 induction in CHO-K1 cells by small molecules, qHTS assay (AID 1346980); also: nearly all actives have a fitted effect of over 15% in size
Summary of the method: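 Wild-type CHO-K1 cells exposed to compounds for 17hr at 37 C, 5% CO2. Caspase-3/7 activity then measured by Caspase-Glo 3/7 luminescence after 30min at room temperature.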

[5] = Caspase-3/7 induction in HepG2 cells by small molecules, qHTS cell viability counter screen (AID 1346981); also: series mostly up to about 92 µM; nearly all actives have a fitted effect of over 30% in size
Summary of the method: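 Wild-type HepG2 cells, 2,000/well, settled 5 hr at 37 C, 5% CO2 before compound addition. Viability read by CellTiter-Fluor fluorescence, reagent added after 16 hr compound exposure, then 1 hr at 37C, in the same wells as the caspase read.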

[6] = molecular target: Nuclear receptor subfamily 1 group I member 2 (Homo sapiens) (UniProt O75469); assay: Human pregnane X receptor (PXR) small molecule agonists, qHTS assay (AID 1346982); also: nearly all actives have a fitted effect of over 35% in size; also: potency is read from the fitted curve at half-maximal effect
Nuclear receptor subfamily 1 group I member 2 (Homo sapiens), sequence (O75469 whole entry, looked up): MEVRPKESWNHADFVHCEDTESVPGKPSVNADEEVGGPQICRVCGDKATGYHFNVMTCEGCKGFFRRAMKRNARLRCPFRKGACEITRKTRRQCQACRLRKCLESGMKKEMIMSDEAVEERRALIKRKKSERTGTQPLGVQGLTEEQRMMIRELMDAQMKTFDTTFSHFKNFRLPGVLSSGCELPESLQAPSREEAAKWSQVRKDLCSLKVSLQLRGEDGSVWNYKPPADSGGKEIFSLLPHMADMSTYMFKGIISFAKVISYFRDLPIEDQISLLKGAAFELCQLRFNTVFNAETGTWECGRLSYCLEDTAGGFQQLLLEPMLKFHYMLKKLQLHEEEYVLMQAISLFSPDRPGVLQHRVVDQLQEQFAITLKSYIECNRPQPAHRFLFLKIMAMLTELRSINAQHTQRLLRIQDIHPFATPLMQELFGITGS
Summary of the method: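 PXR-Luc HepG2 reporter cells (CYP3A4-driven luciferase) in 5% charcoal-stripped FBS medium, plated 5 h before compound addition, then treated 24 h at 37C. Luciferase read by ONE-Glo luminescence after 30 min at room temperature.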

[7] = molecular target: Cytochrome P450 2D6 (Homo sapiens) (UniProt P10635); assay: Cytochrome P450 Family 2 Subfamily D Member 6 (CYP2D6) small molecule antagonists: luciferase reporter qHTS assay (AID 1671196); also: nearly all actives have a fitted effect of over 50% in size; also: potency is read from the fitted curve at half-maximal effect; as to activity change, negative = inhibition: series mostly up to about 120 µM
Cytochrome P450 2D6 (Homo sapiens), sequence (P10635 whole entry, looked up): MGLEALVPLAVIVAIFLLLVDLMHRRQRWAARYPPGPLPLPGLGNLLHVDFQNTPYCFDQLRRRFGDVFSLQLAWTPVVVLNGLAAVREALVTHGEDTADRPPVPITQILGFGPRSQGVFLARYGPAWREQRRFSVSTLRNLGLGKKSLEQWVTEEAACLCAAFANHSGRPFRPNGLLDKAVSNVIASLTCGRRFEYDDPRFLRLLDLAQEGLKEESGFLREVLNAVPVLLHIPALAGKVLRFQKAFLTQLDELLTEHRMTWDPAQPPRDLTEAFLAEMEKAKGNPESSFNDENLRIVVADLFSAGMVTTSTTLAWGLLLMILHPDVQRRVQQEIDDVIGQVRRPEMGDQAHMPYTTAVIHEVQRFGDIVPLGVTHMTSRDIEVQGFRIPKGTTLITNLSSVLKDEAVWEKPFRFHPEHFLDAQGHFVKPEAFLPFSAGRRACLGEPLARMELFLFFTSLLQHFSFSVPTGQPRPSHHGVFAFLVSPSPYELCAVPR
Summary of the method: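 Cell-free P450-Glo system: CYP2D6 with proluciferin substrate was pre-incubated with compound for 10 min, then reacted with NADPH regeneration for 1 h at room temperature. Luciferin product was detected after 20 min, and data were reported as relative luminescence units.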

[8] = molecular target: Cytochrome P450 2C19 (Homo sapiens) (UniProt P33261); assay: Cytochrome P450 Family 2 Subfamily C Member 19 (CYP2C19) small molecule antagonists: luciferase reporter qHTS assay (AID 1671197); also: nearly all actives have a fitted effect of over 65% in size; also: potency is read from the fitted curve at half-maximal effect; as to activity change, negative = inhibition: series mostly up to about 120 µM
Cytochrome P450 2C19 (Homo sapiens), sequence (P33261 whole entry, looked up): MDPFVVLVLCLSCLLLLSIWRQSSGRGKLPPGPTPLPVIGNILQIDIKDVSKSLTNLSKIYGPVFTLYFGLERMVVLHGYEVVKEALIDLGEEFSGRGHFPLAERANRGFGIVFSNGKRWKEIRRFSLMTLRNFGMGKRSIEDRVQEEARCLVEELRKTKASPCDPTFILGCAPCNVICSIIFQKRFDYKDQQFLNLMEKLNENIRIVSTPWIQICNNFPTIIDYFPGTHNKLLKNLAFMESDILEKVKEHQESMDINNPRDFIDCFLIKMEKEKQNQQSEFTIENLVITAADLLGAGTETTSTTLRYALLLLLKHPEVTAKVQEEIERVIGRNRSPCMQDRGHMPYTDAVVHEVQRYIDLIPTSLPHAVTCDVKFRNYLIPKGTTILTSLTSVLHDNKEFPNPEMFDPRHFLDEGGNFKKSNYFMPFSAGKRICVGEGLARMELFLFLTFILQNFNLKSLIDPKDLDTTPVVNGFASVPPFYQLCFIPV
Summary of the method: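 Luminescent readout of CYP2C19 activity: luciferin product detected 20 min after adding detection reagent. Before that, compound and enzyme-substrate mix preincubated 10 min at room temperature; NADPH-regenerating system started a 1 h, 37C reaction. Ketoconazole as positive control.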

[9] = molecular target: Cytochrome P450 1A2 (Homo sapiens) (UniProt P05177); assay: Cytochrome P450 Family 1 Subfamily A Member 2 (CYP1A2) small molecule antagonists: luciferase reporter qHTS assay (AID 1671199); also: nearly all actives have a fitted effect of over 50% in size; also: potency is read from the fitted curve at half-maximal effect; as to activity change, negative = inhibition: series mostly up to about 120 µM
Cytochrome P450 1A2 (Homo sapiens), sequence (P05177 whole entry, looked up): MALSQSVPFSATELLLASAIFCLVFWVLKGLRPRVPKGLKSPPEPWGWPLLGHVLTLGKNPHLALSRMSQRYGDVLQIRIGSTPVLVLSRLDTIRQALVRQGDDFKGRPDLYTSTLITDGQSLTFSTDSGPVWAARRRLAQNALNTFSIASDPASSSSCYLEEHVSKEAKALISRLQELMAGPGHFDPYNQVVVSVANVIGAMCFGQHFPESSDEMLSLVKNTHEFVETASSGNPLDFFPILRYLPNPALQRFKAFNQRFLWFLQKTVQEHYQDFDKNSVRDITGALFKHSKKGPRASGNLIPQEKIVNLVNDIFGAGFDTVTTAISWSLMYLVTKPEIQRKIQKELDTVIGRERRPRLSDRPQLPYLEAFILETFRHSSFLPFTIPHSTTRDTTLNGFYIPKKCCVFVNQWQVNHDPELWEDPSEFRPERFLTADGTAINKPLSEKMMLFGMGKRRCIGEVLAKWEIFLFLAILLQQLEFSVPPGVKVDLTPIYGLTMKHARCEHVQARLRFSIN
Summary of the method: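 P450-Glo CYP1A2 enzyme–proluciferin substrate mix with compound 10 min at room temperature, then NADPH regeneration 1 h at room temperature. Luciferin detection reagent added, luminescence read after 20 min; furafylline positive control.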

[10] = molecular target: Voltage-gated inwardly rectifying potassium channel KCNH2 (Homo sapiens) (UniProt Q12809); assay: Human Ether-a-go-go-Related Gene (hERG) channel small molecule antagonists: fluorescence cell-based qHTS assay (AID 1671200);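 also: hERG-expressing U2OS cells given a thallium stimulus after FluxOR II dye loading; series mostly up to about 77 µM; nearly all actives have a fitted effect of over 50% in size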
Voltage-gated inwardly rectifying potassium channel KCNH2 (Homo sapiens), sequence (Q12809 whole entry, looked up): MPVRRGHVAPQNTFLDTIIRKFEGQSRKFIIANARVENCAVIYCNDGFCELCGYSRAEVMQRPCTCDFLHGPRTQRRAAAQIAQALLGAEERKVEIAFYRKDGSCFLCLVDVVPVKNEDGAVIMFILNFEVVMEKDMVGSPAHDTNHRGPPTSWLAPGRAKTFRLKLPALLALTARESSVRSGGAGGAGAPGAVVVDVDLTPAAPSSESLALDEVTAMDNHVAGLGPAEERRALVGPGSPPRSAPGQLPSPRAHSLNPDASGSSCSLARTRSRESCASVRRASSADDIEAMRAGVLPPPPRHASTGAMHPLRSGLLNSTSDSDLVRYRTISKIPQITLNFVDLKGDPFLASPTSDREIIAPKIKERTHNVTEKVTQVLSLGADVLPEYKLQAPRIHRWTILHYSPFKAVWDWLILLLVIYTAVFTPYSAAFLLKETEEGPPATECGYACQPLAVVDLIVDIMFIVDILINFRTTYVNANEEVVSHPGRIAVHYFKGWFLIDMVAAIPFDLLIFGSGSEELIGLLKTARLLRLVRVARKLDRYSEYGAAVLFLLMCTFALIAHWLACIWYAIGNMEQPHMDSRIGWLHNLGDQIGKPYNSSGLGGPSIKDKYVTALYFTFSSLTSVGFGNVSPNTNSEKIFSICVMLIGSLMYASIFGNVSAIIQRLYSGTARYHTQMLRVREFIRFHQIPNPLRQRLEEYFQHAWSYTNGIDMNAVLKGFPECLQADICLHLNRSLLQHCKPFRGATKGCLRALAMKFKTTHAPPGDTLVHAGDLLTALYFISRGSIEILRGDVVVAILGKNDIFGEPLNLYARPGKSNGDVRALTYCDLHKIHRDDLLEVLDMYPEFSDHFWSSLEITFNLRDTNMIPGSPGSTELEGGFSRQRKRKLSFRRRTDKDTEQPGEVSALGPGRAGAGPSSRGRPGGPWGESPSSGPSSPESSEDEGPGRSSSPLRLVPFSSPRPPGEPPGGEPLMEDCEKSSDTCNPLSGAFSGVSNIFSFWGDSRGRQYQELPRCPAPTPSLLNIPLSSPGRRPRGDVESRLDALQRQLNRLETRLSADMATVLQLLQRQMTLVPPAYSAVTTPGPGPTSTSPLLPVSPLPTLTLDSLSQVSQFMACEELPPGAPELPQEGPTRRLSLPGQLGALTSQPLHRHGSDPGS
Summary of the method: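 In this thallium-flux screen, overnight-cultured U2OS cells bearing the channel are dye-loaded in darkness for an hour, rested 10 min at room temperature, and then monitored kinetically at 480/540 nm for two minutes post-stimulus.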

[11] = molecular target: Cytochrome P450 3A4 (Homo sapiens) (UniProt P08684); assay: Cytochrome P450 Family 3 Subfamily A Member 4 (CYP3A4) small molecule antagonists: luciferase reporter qHTS assay (AID 1671201); also: nearly all actives have a fitted effect of over 50% in size; also: potency is read from the fitted curve at half-maximal effect; as to activity change, negative = inhibition: series mostly up to about 120 µM
Cytochrome P450 3A4 (Homo sapiens), sequence (P08684 whole entry, looked up): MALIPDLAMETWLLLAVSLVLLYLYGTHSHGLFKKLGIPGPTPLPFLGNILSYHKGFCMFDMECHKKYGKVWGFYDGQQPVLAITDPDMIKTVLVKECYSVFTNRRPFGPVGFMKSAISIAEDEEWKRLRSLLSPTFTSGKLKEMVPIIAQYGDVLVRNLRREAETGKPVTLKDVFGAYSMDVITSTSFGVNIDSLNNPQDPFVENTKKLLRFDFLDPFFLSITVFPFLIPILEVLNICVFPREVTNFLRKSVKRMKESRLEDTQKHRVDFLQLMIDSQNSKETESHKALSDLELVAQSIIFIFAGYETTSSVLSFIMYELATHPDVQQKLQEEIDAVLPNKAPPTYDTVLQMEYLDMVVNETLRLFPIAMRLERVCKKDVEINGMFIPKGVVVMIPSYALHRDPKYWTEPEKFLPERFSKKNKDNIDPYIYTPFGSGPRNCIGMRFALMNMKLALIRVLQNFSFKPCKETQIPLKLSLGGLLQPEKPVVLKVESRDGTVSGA
Summary of the method: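 CYP3A4 activity was followed with a P450-Glo proluciferin substrate. Test compounds in DMSO were preincubated 10 min; NADPH regeneration then ran 1 h, and light output was read 20 min after detection reagent.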

[12] = Caspase-3/7 induction in CHO-K1 cells by small molecules, qHTS cell viability counter screen (AID 1346979); also: nearly all actives have a fitted effect of over 35% in size; also: potency is read from the fitted curve at half-maximal effect
Summary of the method: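 Following a 5hr settling period, CHO-K1 cells at 1,500 per well received DMSO-dissolved compounds. Cell viability was quantified 16hr later by CellTiter-Fluor fluorescence, measured after 1hr with reagent at 37C.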

[13] = molecular target: Nuclear receptor subfamily 1 group I member 2 (Rattus norvegicus) (UniProt Q9R1A7); assay: Rat pregnane X receptor (rPXR) activation by small molecules, qHTS assay (AID 1346983); conditions: rPXR luciferase reporter cells, One-Glo luminescence, 24 h; stronger effect = higher value; also: nearly all actives have a fitted effect of over 20% in size
Nuclear receptor subfamily 1 group I member 2 (Rattus norvegicus), sequence (Q9R1A7 whole entry, looked up): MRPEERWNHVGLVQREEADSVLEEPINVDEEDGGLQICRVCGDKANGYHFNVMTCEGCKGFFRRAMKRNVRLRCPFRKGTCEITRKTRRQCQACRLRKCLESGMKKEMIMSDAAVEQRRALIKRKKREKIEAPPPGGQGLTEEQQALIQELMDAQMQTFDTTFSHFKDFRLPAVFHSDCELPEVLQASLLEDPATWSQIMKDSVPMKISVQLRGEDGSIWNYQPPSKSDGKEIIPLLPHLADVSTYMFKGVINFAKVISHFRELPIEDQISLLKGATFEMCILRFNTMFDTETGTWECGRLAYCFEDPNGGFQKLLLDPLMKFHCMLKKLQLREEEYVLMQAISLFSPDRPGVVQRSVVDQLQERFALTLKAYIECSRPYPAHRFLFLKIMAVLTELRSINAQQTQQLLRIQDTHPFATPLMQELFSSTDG
Summary of the method: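 Cell-based rPXR activation assay: rPXR cells, 2,000 per well, rested 5hr at 37 C, then exposed to compounds in DMSO for 24 hr at 37 C. Luciferase activity read by One-Glo luminescence after 30 min at room temperature.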

[14] = molecular target: Cytochrome P450 2C9 (Homo sapiens) (UniProt P11712); assay: Cytochrome P450 Family 2 Subfamily C Member 9 (CYP2C9) small molecule antagonists: luciferase reporter qHTS assay (AID 1671198); also: nearly all actives have a fitted effect of over 50% in size; also: potency is read from the fitted curve at half-maximal effect; as to activity change, negative = inhibition: series mostly up to about 120 µM
Cytochrome P450 2C9 (Homo sapiens), sequence (P11712 whole entry, looked up): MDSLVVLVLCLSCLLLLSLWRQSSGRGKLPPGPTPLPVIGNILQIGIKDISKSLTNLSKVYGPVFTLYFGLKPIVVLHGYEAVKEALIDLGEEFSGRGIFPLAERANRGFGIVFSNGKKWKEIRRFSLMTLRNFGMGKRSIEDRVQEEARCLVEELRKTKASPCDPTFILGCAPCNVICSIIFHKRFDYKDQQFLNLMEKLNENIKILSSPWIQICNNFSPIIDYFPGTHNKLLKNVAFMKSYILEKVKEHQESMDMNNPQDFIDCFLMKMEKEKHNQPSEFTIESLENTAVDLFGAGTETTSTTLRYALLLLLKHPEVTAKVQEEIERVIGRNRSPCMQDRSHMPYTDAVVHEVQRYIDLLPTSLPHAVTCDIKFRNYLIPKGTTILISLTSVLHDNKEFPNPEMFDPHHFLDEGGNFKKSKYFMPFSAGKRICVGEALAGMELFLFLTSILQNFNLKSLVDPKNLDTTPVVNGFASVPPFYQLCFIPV
Summary of the method: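 P450-Glo proluciferin substrate with CYP2C9 enzyme; 10 min RT preincubation, then NADPH regeneration 1 h at 37C; luciferin detection reagent 20 min RT, luminescence in relative luminescence units.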

[15] = molecular target: Nuclear receptor subfamily 1 group I member 2 (Homo sapiens) (UniProt O75469); assay: CYP3A4 induction through human pregnane X receptor (PXR) by small molecules, qHTS assay (AID 1346984); also: nearly all actives have a fitted effect of over 40% in size
Summary of the method: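 DPX-2 HepG2 cells carrying a PXR response element and CYP3A4-promoter luciferase construct, treated with compounds 24 hr at 37C. Then P450-Glo CYP3A4 Luciferin-IPA substrate (3uM final) for 3 hr at 37C, One-Glo added, luminescence read.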

[16] = molecular target: Nuclear receptor subfamily 1 group I member 2 (Homo sapiens) (UniProt O75469); assay: Human pregnane X receptor (PXR) activation by small molecules, qHTS assay (AID 1346985); also: nearly all actives have a fitted effect of over 40% in size
Summary of the method: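 DPX-2 cells (HepG2 co-transfected with a PXR response element and a CYP3A4-promoter luciferase construct) were seeded at 2,000 per well, rested 5 hr at 37C, then exposed to DMSO-dissolved compounds for 24 hr. Activation was read as luciferase luminescence.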
% is scaled to controls: 0 for no effect and ±100 for the full control effect.

COC(C)(C)CCCC(C)CC=O (configuration not stated)
inactive: outcome [1] | Potency [2] | Potency [3] | outcome [4] | Potency [5] | Potency [6] | Potency [7] | Potency [8] | Potency [9] | Potency [10] | Potency [11]

C[N+](C)(C)CC(O)CC(=O)[O-] (configuration not stated)
inactive: outcome [1] | Potency [2] | Potency [3] | Potency [12] | Potency [5] | max activation [13] 7.16% | Potency [8] | Potency [14] | Potency [9] | Potency [10] | Potency [11]

CC(C)(C)c1ccc(O)c(O)c1
active: Potency [12] 63.2 µM and 57.7 µM | Potency [6] 63.2 µM and 27.3 µM | Potency [7] 23.8 µM | Potency [14] 61.5 µM | Potency [9] 41.1 µM
inactive: outcome [1] | Potency [2] | Potency [3] | Potency [8] | Potency [10] | Potency [11]

C=CCOCC(CC)(CO)COCC=C
inactive: outcome [1] | Potency [3] | Potency [12] | outcome [4] | Potency [5] | Potency [6] | Potency [10]
active: Potency [8] 3.99 µM | Potency [14] 25.2 µM | Potency [9] 28.3 µM

CCN(CC)CCNC(=O)c1cc(S(C)(=O)=O)ccc1OC
inactive: outcome [1] | Potency [2] | Potency [3] | outcome [4] | Potency [5] | Potency [6] | max activation [13] -2.45% | Potency [15] | Potency [16] | Potency [8] | Potency [14] | Potency [11]
active: Potency [7] 12.3 µM

C[C@](N)(Cc1ccc(O)cc1)C(=O)O
inactive: activity change, negative = cytotoxicity [2] -1.21% [at 8.39 µM] | caspase activation [3] -1.17% [at 8.39 µM] | activity change, negative = cytotoxicity [12] -0.609% [at 8.39 µM] | caspase-3/7 activation [4] 0.841% [at 8.39 µM] | activity change, negative = cytotoxicity [5] -1.6% [at 8.39 µM] | activation [6] -9.59% [at 8.39 µM] | max activation [13] 0.627% | Potency [15] | Potency [16] | activity change, negative = inhibition [7] -0.539% [at 10.5 µM] | activity change, negative = inhibition [8] -21.1% [at 10.5 µM] | activity change, negative = inhibition [9] 0.454% [at 10.5 µM] | activity change, negative = inhibition [10] 1.07% [at 6.97 µM]

CC(=O)Nc1c(I)cc(I)c(C(=O)O)c1I
active: Potency [7] 27.5 µM
inactive: Potency [2] | Potency [3] | Potency [12] | outcome [4] | Potency [5] | Potency [6] | max activation [13] -2.53% | Potency [15] | Potency [16] | Potency [10] | Potency [11]

Cc1cccc(C)c1NC(=O)C(C)N (configuration not stated)
inactive: Potency [2] | Potency [3] | Potency [12] | outcome [4] | Potency [5] | Potency [6] | max activation [13] -0.615% | Potency [15] | Potency [16] | Potency [7] | Potency [8] | Potency [14] | Potency [9] | Potency [10] | Potency [11]

CC1(C)C(O)C(C)(C)C1O (configuration not stated)
inactive: Potency [2] | Potency [3] | Potency [12] | outcome [4] | Potency [5] | Potency [6] | Potency [7] | Potency [8] | Potency [14] | Potency [9] | Potency [11]

C=CCCCCCCCCC=O
active: Potency [8] 79.6 µM | Potency [14] 31.7 µM
inactive: Potency [2] | Potency [3] | Potency [12] | outcome [4] | Potency [5] | Potency [6] | Potency [7] | Potency [10]

OCCCC1CCCCC1
inactive: outcome [1] | Potency [3] | Potency [12] | outcome [4] | Potency [5] | Potency [6] | Potency [8] | Potency [14] | Potency [9] | Potency [10] | Potency [11]

CC(=O)OC/C=C(\C)CC/C=C(\C)CCC=C(C)C
active: Potency [8] 20 µM and 71 µM | Potency [14] 35.6 µM | Potency [11] 10 µM
61.1 µM (active) and inactive: Potency [6]
inactive: outcome [1] | Potency [3] | Potency [12] | outcome [4] | Potency [5] | Potency [10]

C=CCS(=O)(=O)O
inactive: outcome [1] | Potency [3] | Potency [12] | Potency [5] | Potency [7] | Potency [8] | Potency [14] | Potency [9] | Potency [10]

NS(=O)(=O)c1ccc(C(=O)O)cc1
inactive: Potency [2] | Potency [3] | Potency [12] | outcome [4] | Potency [5] | Potency [6] | Potency [7] | Potency [8] | Potency [14] | Potency [9] | Potency [10] | Potency [11]

NCCc1cnc[nH]1
inactive: outcome [1] | Potency [3] | Potency [12] | Potency [5] | Potency [10]

CCOC(=O)CCC(C)=O
inactive: Potency [2] | Potency [3] | Potency [12] | outcome [4] | Potency [5] | Potency [6] | Potency [7] | Potency [8] | Potency [14] | Potency [9] | Potency [11]

O=C1OC(=O)C2CCCCC12 (configuration not stated)
inactive: Potency [2] | Potency [3] | Potency [12] | outcome [4] | Potency [5] | Potency [6] | Potency [7] | Potency [8] | Potency [14] | Potency [9] | Potency [10] | Potency [11]

C[N+](C)(C)CCCCCC[N+](C)(C)C
inactive: outcome [1] | Potency [3] | Potency [12] | outcome [4] | Potency [5] | max activation [13] 0.135% | Potency [7] | Potency [8] | Potency [14] | Potency [9] | Potency [10] | Potency [11]

O=C1NC(=O)[C@@]2(CCOc3ccc(F)cc32)N1
inactive: Potency [2] | Potency [3] | Potency [12] | outcome [4] | Potency [5] | Potency [6] | max activation [13] -0.447% | Potency [15] | Potency [16] | Potency [7] | Potency [8] | Potency [14] | Potency [9] | Potency [10] | Potency [11]

COc1c(N2C[C@@H]3CCCN[C@@H]3C2)c(F)cc2c(=O)c(C(=O)O)cn(C3CC3)c12
inactive: Potency [2] | Potency [3] | Potency [12] | outcome [4] | Potency [5] | Potency [6] | max activation [13] -3.75% | Potency [15] | Potency [16] | Potency [7] | Potency [8] | Potency [14] | Potency [10] | Potency [11]

NS(=O)(=O)c1cc2c(cc1Cl)NC(C1CC3C=CC1C3)NS2(=O)=O (configuration not stated)
active: Potency [14] 12.3 µM
inactive: outcome [1] | Potency [3] | Potency [12] | outcome [4] | Potency [5] | Potency [6] | Potency [10]

CCCCCSCCCCC
inactive: Potency [2] | Potency [3] | Potency [12] | outcome [4] | Potency [5] | Potency [6] | Potency [7] | Potency [8] | Potency [14] | Potency [9] | Potency [11]
